Records with an inconclusive call do not appear. Entries that show only a call come without a potency. Calls of active or inactive are those of the source. The call rests on the fitted dose curve; in most records, active means well fitted inhibition curve with a large enough effect; inconclusive means small, poorly fitted or top-dose-only effect; inactive means no such curve, though single readings can be large or run the other way.
Potency means the concentration at half of the fitted maximal effect.

The experiment can be described thus: Tertiary RLuc qRT-PCR qHTS assay for Zika virus inhibitors (AID 1347169). Further: nearly all actives have a fitted effect of over 55% in size. Conditions: infected Vero cells, reporter luminescence, 48-72 h; series mostly up to 45.9 µM. The text has this: Avindra Nath, Ph.D., National Institute of Neurological Disorders and Stroke (NINDS), Bethesda, MD
Radhakrishnan Padmanabhan, Ph.D., Georgetown University (GU), Washington D.C.
Zika Virus causes congenital defects, including microcephaly and is associated with Guillain-Barre syndrome, eningoencephalitis and myelitis in infected adult. […] Using a target-based approach, we hope to establish a screening paradigm to uncover novel, cell-active NS2B-NS3 protease (Zika Virus) specific inhibitors from NCATS' collection of small molecules using qHTS.
Four assay panel was created to identify potential Zika Virus inhibitors. Namely, (1) GU unlinked NS2B-NS3 AMC tagged protease qHTS, (2) GU unlinked NS2B-NS3 Rhodamine tagged protease qHTS, (3) NINDS linked NS2B-NS3 AMC tagged protease qHTS, (4) NINDS linked NS2B-NS3 Rhodamine tagged protease qHTS. Identified inhibitors were re-acquired and tested against secondary confirmatory, orthogonal, and counterscreens to exclude nonspecific inhibition.
Early Translation Branch (ETB)
National Center for Advancing Translational Sciences (NCATS), Rockville, MD
National Institute of Health (NIH), Bethesda, Maryland
1536-well recombinant virus ZIKV-RLuc (Cambodian) Assay:
For a follow-up assay, we adapted a high throughput orthogonal assay in 1536-well plate format to use the recombinant virus ZIKV-RLuc, in Vero cells. Briefly, three microL of Vero cells derived from a green monkey cell line, were dispensed Multidrop Dispenser into a solid bottom white 1,536-well plate at a concentration of 1,000 cells per well. The plate was incubated overnight in a CO2 incubator at 37 degrees C. Compounds were delivered as a 23 nL DMSO solution by Kalypsys pintool transfer. Following compound transfer, 2 microL of ZIKV-RLuc was added at an MOI of 1-2 and incubated in a CO2 incubator for 48-72 hrs at 37 degrees C. After sufficient incubation of infected cells in test plates, live cell Renilla luciferase substrate (Promega) was added. The luminescence signal was measured after 1-1.5 hrs exposure to substrate in ViewLux reader.
Turning to `CCn1cc(C(=O)O)c(=O)c2cc(F)c(N3CCNC(C)C3)c(F)c21` (stereo not given), the Potency result was “inactive”.
For `Cc1[nH]c(=O)c(C#N)cc1-c1ccc2nccn2c1` the value was “inactive”.
Consider `Cc1[nH]c(=O)c(C#N)cc1-c1ccncc1`, for which the Potency result is “inactive”.
The value for `Cn1cnc([N+](=O)[O-])c1Sc1ncnc2nc[nH]c12` was 26.9 µM (active).
Regarding `CCCCNc1cc(C(=O)O)cc(S(N)(=O)=O)c1Oc1ccccc1`, the Potency entry was “inactive”.
